NSD2 inh: blocks human NSD2 histone methyltransferase activity | NSD2-SET H3K36me1 DELFIA fluorescence, biochemical | 0.07% of 44,000 active | inhibition, % at 12.5 µM | O96028; in the data active means inhibition above about 54%, passing the limit was not always enough;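 further: inhibitors reduce the monomethyl H3K36 fluorescence signal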
Target sequence (O96028 whole entry, looked up): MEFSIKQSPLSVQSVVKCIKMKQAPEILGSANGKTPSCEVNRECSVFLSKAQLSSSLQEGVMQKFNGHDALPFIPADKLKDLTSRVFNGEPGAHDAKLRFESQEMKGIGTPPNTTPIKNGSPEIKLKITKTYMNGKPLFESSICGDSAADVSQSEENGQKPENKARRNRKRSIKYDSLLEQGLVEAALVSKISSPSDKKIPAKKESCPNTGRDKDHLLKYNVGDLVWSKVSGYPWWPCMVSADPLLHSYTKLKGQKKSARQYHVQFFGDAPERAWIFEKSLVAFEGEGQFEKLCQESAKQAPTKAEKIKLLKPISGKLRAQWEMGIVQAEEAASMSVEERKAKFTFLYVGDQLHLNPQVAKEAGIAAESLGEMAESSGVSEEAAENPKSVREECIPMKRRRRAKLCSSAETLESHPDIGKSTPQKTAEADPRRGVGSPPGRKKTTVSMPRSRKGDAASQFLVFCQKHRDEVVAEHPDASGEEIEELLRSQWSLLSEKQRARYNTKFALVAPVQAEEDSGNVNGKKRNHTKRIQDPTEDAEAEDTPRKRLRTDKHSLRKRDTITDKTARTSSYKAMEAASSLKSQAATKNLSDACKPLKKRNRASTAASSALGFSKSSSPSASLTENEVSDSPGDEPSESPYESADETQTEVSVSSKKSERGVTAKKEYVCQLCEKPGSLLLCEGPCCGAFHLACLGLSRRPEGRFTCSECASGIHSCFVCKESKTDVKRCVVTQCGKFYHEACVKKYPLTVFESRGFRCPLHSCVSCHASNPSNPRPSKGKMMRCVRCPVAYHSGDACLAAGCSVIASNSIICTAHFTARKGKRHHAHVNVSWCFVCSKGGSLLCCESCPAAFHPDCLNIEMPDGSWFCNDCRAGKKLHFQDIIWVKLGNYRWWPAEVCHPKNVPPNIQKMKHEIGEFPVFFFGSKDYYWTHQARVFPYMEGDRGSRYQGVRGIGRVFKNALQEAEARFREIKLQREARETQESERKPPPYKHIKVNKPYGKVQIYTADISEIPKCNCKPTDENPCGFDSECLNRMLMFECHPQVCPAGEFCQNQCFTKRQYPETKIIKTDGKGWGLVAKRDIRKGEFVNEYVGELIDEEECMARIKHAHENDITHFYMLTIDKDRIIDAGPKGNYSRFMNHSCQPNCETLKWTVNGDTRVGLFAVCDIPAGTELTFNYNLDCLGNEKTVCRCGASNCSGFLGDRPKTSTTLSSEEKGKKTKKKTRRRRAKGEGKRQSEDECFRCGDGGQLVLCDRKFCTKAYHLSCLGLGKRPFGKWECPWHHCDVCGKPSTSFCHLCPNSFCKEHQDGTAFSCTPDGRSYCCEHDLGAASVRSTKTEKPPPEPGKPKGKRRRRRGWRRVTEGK
* hit, by the source's call. This excerpt belongs to a sample that is enriched for hits.

SMILES	NSD2 inh
CC(C)CNC(=O)[C@@]1(C)c2ccccc2C(=O)N(Cc2cc(F)cc(C(F)(F)F)c2)[C@H]1c1ccc(CO)cc1	-5.5
COc1cc(C[C@H]2CO[C@H](c3ccc(O[C@@H]4O[C@H](CO)[C@@H](O)[C@H](O)[C@H]4O)c(OC)c3)[C@H]2CO)ccc1O	54.4
C=C1C(=O)C23CC(O)C4C(C)(C(=O)OC5OC(CO)C(O)C(O)C5O)CCCC4(C)C2=CCC1(O)C3 (stereo unspecified)	-5.6
CC(C)(C)OC(=O)NC1(/C=N/NC(=O)CCCCCCC(=O)O)CCCC1	-3.1
COc1cc(C2c3c(cc(OC)c(O)c3OC)CC(CO)C2COC2OC(CO)C(O)C(O)C2O)cc(OC)c1O (stereo unspecified)	75.8*
